Our source for the potency estimated from few doses values is PMC11062922 (Nature Chemical Biology, 2023).

Where two headings read alike, the source gives them in different places.

What all share (design): species or system human, MV4-11 + K-562 + COLO205 + SK-N-BE2 + OVCAR-8
The subject of one experiment is T1, DJA1.
T1 construct: gene DNAJA1
The following applies: read-out: apparent Kd, compound concentrations: 100 nM and 1000 nM (sheet 'Samples'), n = 1.

In a further experiment the test system is NNT. The note with it: read-out: apparent Kd; compound concentrations: 100 nM and 1000 nM (sheet 'Samples'), CATDS: 0.29413941723105502; n = 1.
In a further experiment the test system is PDXK. The following applies: read-out: apparent Kd, compound concentrations: 100 nM and 1000 nM (sheet 'Samples'), n = 1.
Another experiment deals with DDR1. The following applies: read-out: apparent Kd, n = 1.
The next experiment deals with MAPK14. The following applies: read-out: apparent Kd, n = 1.
A further experiment has as its system MAPKAPK2. The following applies: read-out: apparent Kd, n = 1.
The subject of a further experiment is PTK6. The following applies: read-out: apparent Kd; compound concentrations: 100 nM and 1000 nM (sheet 'Samples'), CATDS: 0.387863257787184; n = 1.
For another experiment, the system named is TNK2. The following applies: read-out: apparent Kd; compound concentrations: 100 nM and 1000 nM (sheet 'Samples'), CATDS: 0.62096450214514598; n = 1.
A further experiment concerns EGFR. The following applies: read-out: apparent Kd; compound concentrations: 100 nM and 1000 nM (sheet 'Samples'), CATDS: 1; n = 1.
For the next experiment, the system named is DDR2. The following applies: read-out: apparent Kd; compound concentrations: 100 nM and 1000 nM (sheet 'Samples'), CATDS: 0.27583033516959499; n = 1.
The test system of another experiment is PIP4K2C. The note with it: read-out: apparent Kd; compound concentrations: 100 nM and 1000 nM (sheet 'Samples'), CATDS: 0.290600345689909; n = 1.
The test system of another experiment is RIPK2. The following applies: read-out: apparent Kd; compound concentrations: 100 nM and 1000 nM (sheet 'Samples'), CATDS: 0.517215300479827; n = 1.
The next experiment deals with PIK3C3. The following applies: read-out: apparent Kd; compound concentrations: 100 nM and 1000 nM (sheet 'Samples'), CATDS: 0.180657848529719; n = 1.
For the next experiment, the system named is PIK3CA. The note with it: read-out: apparent Kd; compound concentrations: 100 nM and 1000 nM (sheet 'Samples'), CATDS: 0.62004014167069399; n = 1.
The subject of a further experiment is STK16. The note with it: read-out: apparent Kd, compound concentrations: 100 nM and 1000 nM (sheet 'Samples'), n = 1.
The subject of another experiment is STK4. The following applies: read-out: apparent Kd; compound concentrations: 100 nM and 1000 nM (sheet 'Samples'), CATDS: 0.1689879657386; n = 1.
Another experiment deals with DYNC1LI1. The note with it: read-out: apparent Kd; compound concentrations: 100 nM and 1000 nM (sheet 'Samples'), CATDS: 9.8378875134037994E-2; n = 1.
Another experiment relates to GSK3A. The following applies: read-out: apparent Kd; compound concentrations: 100 nM and 1000 nM (sheet 'Samples'), CATDS: 0.15388620061227101; n = 1.
The next experiment relates to GSK3B. The following applies: read-out: apparent Kd; compound concentrations: 100 nM and 1000 nM (sheet 'Samples'), CATDS: 0.158803622599584; n = 1.
The next experiment relates to MYLK3. The following applies: read-out: apparent Kd; compound concentrations: 100 nM and 1000 nM (sheet 'Samples'), CATDS: 9.6792260241437694E-2; n = 1.
In the next experiment the test system is PIK3CD. The note with it: read-out: apparent Kd, compound concentrations: 100 nM and 1000 nM (sheet 'Samples'), n = 1.
The subject of a further experiment is PRKCD. The following applies: read-out: apparent Kd; compound concentrations: 100 nM and 1000 nM (sheet 'Samples'), CATDS: 9.5557824797396607E-2; n = 1.
A further experiment concerns PRKCQ. The note with it: read-out: apparent Kd; compound concentrations: 100 nM and 1000 nM (sheet 'Samples'), CATDS: 0.104256233520078; n = 1.
A further experiment relates to RET. The note with it: read-out: apparent Kd; compound concentrations:100 nM and 1000 nM (sheet 'Samples'); n = 1.
The next experiment relates to DYRK1A. The note with it: read-out: apparent Kd; compound concentrations:100 nM and 1000 nM (sheet 'Samples'); n = 1.
The test system of the next experiment is PRKD1. The following applies: read-out: apparent Kd; compound concentrations:100 nM and 1000 nM (sheet 'Samples'); n = 1.
For the next experiment, the system named is MAPK11. The note with it: read-out: apparent Kd; compound concentrations: 100 nM and 1000 nM (sheet 'Samples'), CATDS: 0.201173372459408; n = 1.
The next experiment deals with GRAMD1A. The note with it: read-out: apparent Kd; compound concentrations: 100 nM and 1000 nM (sheet 'Samples'), CATDS: 0.16329310208272499; n = 1.
For another experiment, the system named is TAOK1. The following applies: read-out: apparent Kd; compound concentrations: 100 nM and 1000 nM (sheet 'Samples'), CATDS: 0.164417003355011; n = 1.
The next experiment concerns TESK1. The following applies: read-out: apparent Kd; compound concentrations: 100 nM and 1000 nM (sheet 'Samples'), CATDS: 0.150305676910791; n = 1.
The next experiment relates to TTN. The following applies: read-out: apparent Kd; compound concentrations: 100 nM and 1000 nM (sheet 'Samples'), CATDS: 0.51725800618074103; n = 1.
[1] abbreviates: compound concentrations:100 nM and 1000 nM (sheet 'Samples').

`CC(C)c1[nH]nc2c1N=C(c1ccccc1Cl)c1cc([N+](=O)[O-])ccc1N2` [RO0274710-000]: the potency estimated from few doses is 0.864 µM in the experiment with DJA1 (CATDS: 0.40583373860109201), 1.64 µM with NNT and 1.37 µM in the experiment with PDXK (CATDS: 0.31885839544215799).
For `CCN1CCN(Cc2ccc(C(=O)Nc3ccc(C)c(Oc4ccc5c(c4)CC(=O)N5)c3)cc2C(F)(F)F)CC1.Cl.Cl` [DDR1-in-1], the potency estimated from few doses in the experiment on DDR1 (setting [1]) is 0.363 µM; with MAPK14 (setting [1]), 0.958 µM; in the experiment with MAPKAPK2 (setting [1]), 0.858 µM.
As to `COc1cc(N2CCN(C)CC2)ccc1Nc1ncc2c(n1)N(C)c1ccccc1C(=O)N2` [XMD8-87], the values for the potency estimated from few doses with DJA1 (CATDS: 0.207840847551445), in the experiment with PTK6 and in the experiment on TNK2 were 1.71 µM, 0.123 µM and 0.0475 µM, respectively.
As for `Cl.Oc1ccc(-c2nc(-c3ccccc3)[nH]c2-c2ccncc2)cc1` [SB-428218-A], the potency estimated from few doses with DJA1 (CATDS: 1) is 0.108 µM.
As for `CS(=O)(=O)CCN(CC#N)Cc1ccc(-c2ccc3ncnc(Nc4ccc(OCc5cccc(F)c5)c(Cl)c4)c3c2)o1` [GW616030X], the potency estimated from few doses in the experiment with EGFR is 0.244 µM.
For `CNC(=O)c1cncc(/C=C/c2c(C)cccc2C)c1` [GW445012X], the potency estimated from few doses was 2.06 µM with DDR2, 1.8 µM in the experiment on PIP4K2C and 0.587 µM in the experiment with RIPK2.
Consider `COc1cc2ncnc(Nc3ccc(OCc4ccccc4Br)c(Cl)c3)c2cc1OC.Cl` [GI261590A], for which the potency estimated from few doses in the experiment on EGFR is 2.23 µM.
As to `COc1ccc(NC(=O)c2ccoc2)cc1-c1ccc(C(=O)NCC2CC2)cc1` [GW810437X], the potency estimated from few doses with DJA1 (CATDS: 0.17319621372560801) is 1.72 µM; with PIK3C3, 1.53 µM; in the experiment with PIK3CA it was 0.147 µM; in the experiment on STK16 (CATDS: 0.16232458546683101) it was 2.06 µM; in the experiment with STK4, 1.83 µM.
`CCNC(=O)O[C@H]1CN[C@H](C#Cc2cc3ncnc(Nc4ccc(OCc5cccc(F)c5)c(Cl)c4)c3s2)C1` [GSK192082A]: in the experiment on EGFR, the potency estimated from few doses is 0.177 µM.
For `Cn1cc(C2=C(c3cn(C)c4ccc(N)cc34)C(=O)NC2=O)c2ccccc21` [RO0317365-000], the potency estimated from few doses in the experiment on DJA1 (CATDS: 0.11913722870337901) was 1.12 µM; in the experiment on DYNC1LI1, 1.88 µM; in the experiment on GSK3A it was 0.637 µM; with GSK3B, 0.598 µM; in the experiment with MYLK3 it was 1.97 µM; in the experiment with PIK3CD (CATDS: 0.44284718560289399) it was 0.113 µM. Besides, the potency estimated from few doses was 2.06 µM with PRKCD and 1.58 µM in the experiment on PRKCQ.
`COC(=O)Nc1nc2ccc(Oc3ccc(NC(=O)Nc4cc(C(F)(F)F)ccc4F)cc3)cc2[nH]1.Cl` [GW654607A]: the potency estimated from few doses in the experiment with DDR1 (setting [1]) is 2.14 µM; in the experiment on RET it was 0.64 µM.
On to `O=c1[nH]cc(-c2ccc(N3CCOCC3)cc2)c2sc(-c3cn[nH]c3)cc12` [GSK2276055A], for which the potency estimated from few doses in the experiment on DYRK1A is 0.81 µM; in the experiment with PRKD1, 0.936 µM.
Consider `Cc1ccc(NC(=O)c2ccnc(N3CCCC3)c2)cc1-c1ccc(C(=O)NCC2CC2)cc1` [GW769076X], for which the potency estimated from few doses in the experiment with DDR1 (compound concentrations: 100 nM and 1000 nM (sheet 'Samples'), CATDS: 0.199850350995284) was 0.57 µM; in the experiment with MAPK11, 0.559 µM; with MAPK14 (compound concentrations: 100 nM and 1000 nM (sheet 'Samples'), CATDS: 0.39757840601660499), 0.14 µM; with MAPKAPK2 (compound concentrations: 100 nM and 1000 nM (sheet 'Samples'), CATDS: 0.28488469813325601), 0.25 µM.
On to `CCCN(CCS(C)(=O)=O)Cc1ccc(-c2ccc3ncnc(Nc4ccc(OCc5cccc(F)c5)c(Cl)c4)c3c2)o1.Cl` [GW621823A], for which the potency estimated from few doses in the experiment with EGFR is 0.643 µM.
Regarding `Cc1c(O)cccc1Nc1ccnc2ccc(C(F)(F)F)cc12.Cl` [GW466413A], the potency estimated from few doses in the experiment with DJA1 (CATDS: 0.25359634336132503) is 0.686 µM; in the experiment with GRAMD1A it was 1.49 µM; in the experiment with PDXK (CATDS: 0.146836673645412), 1.89 µM; in the experiment with STK16 (CATDS: 0.15656127155851701), 1.63 µM; in the experiment on TAOK1 it was 1.47 µM; in the experiment with TESK1 it was 1.79 µM.
In the case of `Nc1nccc2scc(-c3ccc4c(c3)CCN4C(=O)Cc3cc(F)ccc3F)c12` [GSK2587663A], the potency estimated from few doses is 1.09 µM in the experiment on DJA1 (CATDS: 0.21507760056604699), 0.127 µM in the experiment on PIK3CD (CATDS: 0.41369424364853202) and 0.0832 µM with TTN.
